Source: PubChem BioAssay
This is a sample that favours compounds with a hit; in the whole collection about 3.2% have one here.
Tau fluor counter: Counterscreen qHTS for Inhibitors of Tau Fibril Formation, Fluorescence Polarization; AID 1463, 2008; hit rate 0.93% among 280,000; tau K18 P301L Alexa594 fluorescence, heparin fibrillization; Potency, µM (titrated, usually from 57.7 µM), for the others: at the highest dose activity change, negative = decrease; also: nearly all actives have a fitted effect of over 55% in size
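Human K18 P301L tau (15 uM unlabeled plus 0.24 uM Alexa 594-labeled, final) in 100 mM sodium acetate pH 7 was mixed with compound and 20 uM heparin and incubated 6 hr at 37 C.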
Tau fibril FP: qHTS for Inhibitors of Tau Fibril Formation, Fluorescence Polarization | Microtubule-associated protein tau (Homo sapiens), P10636 | K18 P301L tau heparin fibrillization, Alexa594 FP, 6 h | Potency, µM (top dose mostly 57.7 µM), inactives show at the highest dose activity, negative = inhibition, usual class: inhibitors | hit rate 0.39% among 280,000; also: nearly all actives have a fitted effect of over 55% in size
Target sequence (P10636 561-689 P618L limits assumed): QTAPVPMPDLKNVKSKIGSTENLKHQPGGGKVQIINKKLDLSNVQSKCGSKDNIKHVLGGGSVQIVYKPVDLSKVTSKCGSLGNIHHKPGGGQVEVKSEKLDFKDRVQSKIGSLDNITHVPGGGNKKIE
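Human tau K18 […] P301L fragment, 15 uM unlabeled plus 0.24 uM Alexa 594-labeled tau (final), with compound and 20 uM heparin in 100 mM sodium acetate pH 7; 6 hr at 37 C, then Alexa 594 FP read.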
Tau fibril ThT: qHTS for Inhibitors of Tau Fibril Formation, Thioflavin T Binding; Potency, µM (series often up to 57.4 µM), for the others: at the highest dose activity, negative = inhibition, hits mostly inhibitors; recombinant tau K18 P301L (four-repeat tau fragment), heparin-induced fibrillization, ThT fluorescence; Microtubule-associated protein tau (Homo sapiens), P10636; hit rate 2.1% among 270,000; also: nearly all actives have a fitted effect of over 55% in size
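Heparin-induced fibrillization of the P301L-mutant K18 repeat-domain fragment of human tau was followed by ThT binding in quantitative high-throughput format.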
GoLoco inh red: qHTS Assay for Inhibitors of RGS12 GoLoco Motif Activity (Red Fluorophore); Potency, µM (titrated, usually from 61.6 µM), inactives show at the highest dose activity, negative = inhibition, hits mostly inhibitors; Guanine nucleotide-binding protein G(i) subunit alpha-1 (Homo sapiens), P63096; AID 880, 2007; Gai1:RGS12 GoLoco peptide FP, rhodamine, 10 min; hit rate 0.44% among 230,000; active = well fitted inhibition curve with a large enough effect, not every such curve was filed as active; inactive = no such curve, though single readings can be large or run the other way; also: nearly all actives have a fitted effect of over 30% in size
Target sequence (P63096 whole entry, looked up): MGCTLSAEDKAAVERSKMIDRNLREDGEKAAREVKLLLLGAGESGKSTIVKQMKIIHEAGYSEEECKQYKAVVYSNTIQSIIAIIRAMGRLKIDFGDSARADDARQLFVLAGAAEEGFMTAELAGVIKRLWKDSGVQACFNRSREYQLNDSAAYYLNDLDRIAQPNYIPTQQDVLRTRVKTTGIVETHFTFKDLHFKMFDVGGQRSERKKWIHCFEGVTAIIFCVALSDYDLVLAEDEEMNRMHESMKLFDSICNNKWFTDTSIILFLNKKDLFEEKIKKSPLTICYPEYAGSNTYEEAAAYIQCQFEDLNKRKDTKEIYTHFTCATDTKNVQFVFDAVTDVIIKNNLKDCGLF
TexasRed fluor: Total Fluorescence Counterscreen for Inhibitors of the Interaction of Thyroid Hormone Receptor and Steroid Receptor Coregulator 2; TRb/SRC2 Texas Red total fluorescence interference; Potency, µM (titrated, usually from 106 µM), without a hit: at the top dose fluorescence change, negative = quenching; hit rate 0.29% among 280,000; AID 1479, 2009; active = well fitted curve in either direction with a large enough effect; inconclusive = small, poorly fitted or top-dose-only effect
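Flags fluorescent or light-absorbing compounds by total fluorescence, S + 2P, at 555 nm excitation and 632 nm emission. Mixture: 20 nM Texas Red SRC2 peptide, 0.6 uM human TRb LBD, 1 uM T3, 5% DMSO; compound exposure 5 h at ambient temperature.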
TRb-SRC2 inh: qHTS for Inhibitors of the Interaction of Thyroid Hormone Receptor and Steroid Receptor Coregulator 2; Potency, µM (doses to about 106 µM), for the others: at the highest dose activity change, negative = inhibition, most hits filed as inhibitors; hit rate 0.065% among 280,000; TRbeta-SRC2 peptide binding, fluorescence polarization; receptor liganded with 1 µM T3;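 also: plate controls were bound peptide for no effect and peptide without receptor for full effect; nearly all actives have a fitted effect of over 50% in size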
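Decrease in fluorescence polarization of 20 nM Texas Red SRC2 coactivator peptide flagged inhibition of its binding to 0.6 uM TRb LBD; 1 uM T3 included, incubation 5 hr, ex 555/em 632 nm.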
* = called active by the depositor; ? = inconclusive; . = no result shown; [ ] = another dose, or the depositor's remark. Unless noted, calls follow the shape of the dose curve; as a rule, active = well fitted curve in the direction sought with a large enough effect; inconclusive = small, poorly fitted or top-dose-only effect, or another doubt; inactive = no such curve, though single readings can be large; an effect the other way counts as inactive or inconclusive. Unless noted, % is scaled to controls: 0 for no effect and ±100 for the full control effect; potency is read from the fitted curve at half-maximal effect.

SMILES | Tau fluor counter | Tau fibril FP | Tau fibril ThT | GoLoco inh red | TexasRed fluor | TRb-SRC2 inh
NC(=O)c1ccc(N2CCN(c3ccc(O)cc3)CC2)c([N+](=O)[O-])c1 | -20.6% | 0.9% | 17.8µM* | -7.7% | -5.1% | 5.9%
CCn1c2ccccc2c2cc(/C=N/NC(=O)c3ccc(O)cc3)ccc21 | 10µM*[quencher] | ? | ? | -6.0% | -0.1% | -3.0%
C/C(=N\NC(=O)c1ccccc1O)C1C(=O)c2ccccc2C1=O | ? | 11.5% | 5.01µM* | 7.9% | ? | 0.1%
C(=N\Nc1nc(-c2ccccc2)cs1)/c1cccnc1 | 15.8µM*[quencher] | 12.1% | 15.8µM* | -6.8% | -4.3% | 2.1%
CCCC[C@H]1CCCO[C@@](C(=O)NCc2ccccn2)(C(F)(F)F)C1 | . | . | . | . | -1.6% | -4.3%
COc1ccccc1N1CCN(c2ccc(-c3ccccc3)nn2)CC1 | -26.1% | 2.3% | ? | 12.6µM* | 0.0% | 5.8%
O=C(Nc1ccc(Cl)cc1)Nc1ccc(Cl)c(Cl)c1 | . | . | . | 5.6% | 0.1%[201 µM] | -0.6%[201 µM]
O=[N+]([O-])c1cc(/C=N/n2cnnc2)ccc1N1CCCC1 | -9.1% | 5.1% | 7.94µM* | 8.4% | -0.8% | -7.3%
Cc1ccc(NCC(=O)N=Nc2c(O)[nH]c3ccc([N+](=O)[O-])cc23)cc1 | 25.1µM*[quencher] | 2.9% | 15.8µM* | 2.6% | ? | -13.7%
Cc1ccccc1-c1ccnc2c(-c3ccc(F)cc3)c(C)nn12 | ? | -4.5% | ? | . | 11.2µM*[quencher] | -17.3%
CC(C)=CCC/C(C)=C/CO/N=C1/C[C@@H](O)[C@@H](O)[C@@H]2[C@@H]3C(=O)N(Cc4ccc5c(c4)OCO5)C(=O)[C@H]3CC[C@H]12 | -13.5%[11.6 µM] | -1.4%[11.6 µM] | -7.3%[11.5 µM] | . | -0.7%[11.2 µM] | -6.8%[11.2 µM]
CC1=NOC(=O)/C1=C\c1ccc(-c2ccc(Br)cc2C(=O)O)o1 | -16.5% | ? | ? | -4.9% | 1.4% | 5.0%
Nc1ccc(-c2nc3ccccc3[nH]2)cc1 | -15.7% | -0.2% | ? | -1.0% | -8.7% | 4.9%
Cc1ccc(-n2nnnc2C(Cl)(Cl)c2nnnn2-c2ccc(C)cc2)cc1 | -19.1% | 15.8µM* | 8.91µM* | -3.3% | 0.4% | -1.8%
O=C(O)c1ccc2nc(-c3ccccc3)c(-c3ccccc3)nc2c1 | 0.3% | -1.0% | -1.7% | 1.3% | -1.6% | -2.5%
CC(C)=CC(=O)Oc1ccc(C(=O)N(C)c2ccccc2I)cc1 | . | . | . | . | 0.0% | 4.7%
CCOc1ccc(/C=C2\SC(=S)N(NS(=O)(=O)c3ccc(C)cc3)C2=O)cc1OC | -2.7% | -6.1% | ? | 7.4% | -6.2% | -0.2%
CC(=O)NN1C(=O)/C(=C\c2ccc(Br)o2)SC1=S | -25.4% | 10.9% | 25.1µM* | 29.9% | 7.9% | 4.8%
CC(C)OP(=O)(OC(C)C)C(Nc1ccc([N+](=O)[O-])cc1)c1cccc([N+](=O)[O-])c1 (stereo unspecified) | -21.4% | 0.6% | -14.4% | 4.1% | -3.0% | 2.9%
Cc1[nH]n(C(N)=S)c(=O)c1N=Nc1ccc2ccccc2c1 | ? | 3.0% | 2.82µM* | 19.4% | -6.4% | -4.0%
COc1cc(/C=C/C(=O)N2C(=O)c3cccc(N)c3C2=O)cc(OC)c1OC | -14.7% | ? | ? | 9.7% | 1.2% | -6.4%
CCC(=O)C(C(=O)OC)[C@H](CCc1ccccc1)NC(=O)OC (stereo partly specified) | -5.9% | -10.5% | -0.4% | -2.3% | -0.7% | 7.5%
COc1cccc(CSc2nc3ccncc3n2CC(=O)Nc2ccc(OC)c(OC)c2OC)c1 | ? | 2.5% | -12.7% | . | -0.7% | 5.4%
COc1ccc(C2CC(c3ccccc3)Oc3cc(OC)c(OC)c(OC)c32)cc1 (stereo unspecified) | . | . | . | . | -2.1% | 4.3%
CCN(CC)CCNC(=O)c1[nH]c2ccc(OCc3ccccc3)cc2c1C | 20µM*[quencher] | 6.8% | -12.5% | 8.9% | -2.1% | 2.2%
SMILES | Tau fluor counter | Tau fibril FP | Tau fibril ThT | GoLoco inh red | TexasRed fluor | TRb-SRC2 inh
CNc1ccc(/C=C/C(=O)c2ccc(C)cc2)cc1[N+](=O)[O-] | -22.5% | 2.3% | 3.16µM* | 5.7% | 9.3% | -1.6%
Cc1ccc(CSc2ncc(Cl)c(C(=O)Oc3ccccc3F)n2)cc1 | -24.2% | -12.1% | 15.8µM* | . | 0.5% | -0.7%
O=[N+]([O-])/C=C\c1ccc(N2CCCC2)c(F)c1 | ? | -7.8% | 15.8µM* | 69.1% | -1.5% | -1.2%
C[C@@H](N)C1CCC(C(=O)Nc2ccncc2)CC1 (stereo partly specified) | -3.2% | 4.5% | -1.7% | -8.7% | -4.1% | 1.2%
O=C1/C(=C/c2cccs2)SC(=S)N1NS(=O)(=O)c1ccccc1 | -20.8% | -10.1% | 17.8µM* | -5.8% | -3.3% | 7.9%
O=C(NCCc1ccccc1)c1cccc(Br)n1 | -14.5%[81.3 µM] | -3.8%[81.3 µM] | -15.1%[81.4 µM] | -1.1%[88.7 µM] | -4.7% | 0.4%
Cc1ccc(-c2nc(N=Nc3ccc(O)cc3)n[nH]2)cc1 | -27.4% | -1.9% | 2.51µM* | -9.9% | -2.9% | -3.0%
COc1ccc(COc2cc(-c3cccc(OC)c3)nc3ccc(N)cc23)cc1 | 12.6µM*[quencher] | ? | ? | 6.6%[88.7 µM] | -5.0% | 4.5%
COc1ccc(S(=O)(=O)c2ccc(OC)cc2)cc1 | -10.7% | -7.8% | -12.5% | -1.4% | 2.2% | -15.1%
CC(=O)Nc1ccc(Nc2nc(C)nc3c2oc2ccccc23)cc1 | -25.1% | -1.9% | ? | 17.6% | -11.1% | -0.6%
CCSc1nnc(NC(=O)CSc2nc3c(cc2C#N)CCCC3)s1 | ? | 3.3% | 2.82µM* | 0.6% | 0.1% | 1.0%
O=C1CCCC(=O)N1c1ccc(N2CCN(c3ccccc3)CC2)c([N+](=O)[O-])c1 | -6.1% | 2.7% | ? | -1.4% | -1.0% | 2.3%
O=C(c1cc(-c2ccco2)nn1-c1cccc(Cl)c1)N1CCCCC1 | -23.2% | ? | 28.2µM* | 18.3% | 0.1% | 12.7%
CCCCc1nc2c(c3c1C[C@H](C)OC3)CN(S(=O)(=O)c1ccccc1C(=O)OC)CC2 | -5.8%[11.6 µM] | 5.6%[11.6 µM] | 4.5%[11.5 µM] | 0.3%[14.2 µM] | -4.0%[11.2 µM] | -0.6%[11.2 µM]
O=C1CC2(CCCC2)CC(=O)N1CCCCNCC1COc2ccccc2O1 (stereo unspecified) | -3.9% | -2.7% | 3.9% | 9.4% | -0.7% | 4.8%
O=C(NCc1ccco1)/C(=C\c1ccco1)NC(=O)c1ccco1 | ? | ? | 39.8µM* | -11.0% | -1.4% | 0.2%
CCOC(=O)C/C(C)=N\Nc1nc(-c2ccccc2)cs1 | ? | ? | 14.1µM* | 25.0% | -6.7% | 4.0%
